Counter-ions that a name gives are not always drawn.
How the values were obtained:
Settings in all cases: treatment time: 24 h
A549-ACTB-RAB5A [1] = test: lowest phenotypically active concentration; higher = less potent
Procedure, shortened: (§1)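 Fifteen reporter lines derived from A549, HepG2 and WPMY1 cells by gene editing, carrying BFP for segmentation plus GFP and RFP/FusionRed markers, were exposed to 0.3, 1, 3 or 9 µM for 24 h in four wells each and imaged live. Live-cell features from each well were normalised to solvent control wells. A well set counted as deviating when ≥3 of 4 wells lay beyond the 95th percentile of control Euclidean distances, and as reproducible when the median replicate Pearson correlation exceeded the 95th percentile of non-replicates. Phenotypic activity was assigned only when both criteria were met.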

A549-CANX-COX4 [2] = test: as above
Procedure, shortened: as §1

A549-GM130-SQSTM1 [3] = test: as above
Procedure, shortened: as §1

A549-TP53BP1-CLTA [4] = test: as above
Procedure, shortened: as §1

A549-TUBA1B-RELA [5] = test: as above
Procedure, shortened: as §1

HepG2-TP53BP1-CLTA [6] = test: as above
Procedure, shortened: as §1

A549-ACTB-RAB5A [7] = test: phenotypically active (imaging signature differs from DMSO and reproducible) at any of 0.3-9 uM (binary (1 = active, 0 = inactive)); higher = active
Procedure, shortened: as §1

A549-CANX-COX4 [8] = test: as above
Procedure, shortened: as §1

A549-GM130-SQSTM1 [9] = test: as above
Procedure, shortened: as §1

A549-TP53BP1-CLTA [10] = test: as above
Procedure, shortened: as §1

A549-TUBA1B-RELA [11] = test: as above
Procedure, shortened: as §1

HepG2-ACTB-RAB5A = test: as above
Procedure, shortened: as §1

HepG2-CANX-COX4 = test: as above
Procedure, shortened: as §1

HepG2-GM130-SQSTM1 = test: as above
Procedure, shortened: as §1

HepG2-TP53BP1-CLTA [12] = test: as above
Procedure, shortened: as §1

HepG2-TUBA1B-RELA = test: as above
Procedure, shortened: as §1

WPMY1-CANX-COX4 = test: as above
Procedure, shortened: as §1

WPMY1-GM130-SQSTM1 = test: as above
Procedure, shortened: as §1

WPMY1-TP53BP1-CLTA = test: as above
Procedure, shortened: as §1

WPMY1-TUBA1B-RELA = test: as above
Procedure, shortened: as §1

SMILES	lowest phenotypically active concentration (A549-ACTB-RAB5A [1])	lowest phenotypically active concentration (A549-CANX-COX4 [2])	lowest phenotypically active concentration (A549-GM130-SQSTM1 [3])	lowest phenotypically active concentration (A549-TP53BP1-CLTA [4])	lowest phenotypically active concentration (A549-TUBA1B-RELA [5])	lowest phenotypically active concentration (HepG2-TP53BP1-CLTA [6])	phenotypically active (A549-ACTB-RAB5A [7])	phenotypically active (A549-CANX-COX4 [8])	phenotypically active (A549-GM130-SQSTM1 [9])	phenotypically active (A549-TP53BP1-CLTA [10])	phenotypically active (A549-TUBA1B-RELA [11])	phenotypically active (HepG2-ACTB-RAB5A)	phenotypically active (HepG2-CANX-COX4)	phenotypically active (HepG2-GM130-SQSTM1)	phenotypically active (HepG2-TP53BP1-CLTA [12])	phenotypically active (HepG2-TUBA1B-RELA)	phenotypically active (WPMY1-CANX-COX4)	phenotypically active (WPMY1-GM130-SQSTM1)	phenotypically active (WPMY1-TP53BP1-CLTA)	phenotypically active (WPMY1-TUBA1B-RELA)
CC(=O)O[C@H]1C(=O)[C@@]2(C)[C@H]([C@H](OC(=O)c3ccccc3)[C@]3(O)C[C@H](OC(=O)[C@H](O)[C@@H](NC(=O)c4ccccc4)c4ccccc4)C(C)=C1C3(C)C)[C@]1(OC(C)=O)CO[C@@H]1C[C@@H]2O [paclitaxel]	≤ 0.3 µM	≤ 0.3 µM	≤ 0.3 µM	≤ 0.3 µM	≤ 0.3 µM	≤ 0.3 µM	1 (active)	1 (active)	1 (active)	1 (active)	1 (active)	1 (active)	1 (active)	1 (active)	1 (active)	1 (active)	1 (active)	1 (active)	1 (active)	1 (active)
O=C(Nc1c[nH]nc1-c1nc2cc(CN3CCOCC3)ccc2[nH]1)NC1CC1	≤ 0.3 µM	≤ 0.3 µM	≤ 0.3 µM	≤ 0.3 µM	≤ 0.3 µM	≤ 0.3 µM	1 (active)	1 (active)	1 (active)	1 (active)	1 (active)	1 (active)	1 (active)	1 (active)	1 (active)	1 (active)	1 (active)	1 (active)	1 (active)	1 (active)
O=C(O)c1ccc(Nc2ncc3c(n2)-c2ccc(Cl)cc2C(c2c(F)cccc2F)=NC3)cc1	≤ 0.3 µM	≤ 0.3 µM	≤ 0.3 µM	≤ 0.3 µM	≤ 0.3 µM	≤ 0.3 µM	1 (active)	1 (active)	1 (active)	1 (active)	1 (active)	1 (active)	1 (active)	1 (active)	1 (active)	1 (active)	1 (active)	1 (active)	1 (active)	1 (active)
Nc1ncn([C@@H]2O[C@H](CO)[C@@H](O)[C@H]2O)c(=O)n1 [5-Azacytidine]	1 µM	3 µM	1 µM	1 µM	9 µM	≤ 0.3 µM	1 (active)	1 (active)	1 (active)	1 (active)	1 (active)	1 (active)	1 (active)	1 (active)	1 (active)	1 (active)	1 (active)	1 (active)	1 (active)	1 (active)
Cc1cc(Nc2cc(C)c(C#N)c(NC(C)CCCC(C)(C)O)n2)n[nH]1 (stereo not given) [TC-A 2317 hydrochloride]	1 µM	1 µM	1 µM	1 µM	1 µM	≤ 0.3 µM	1 (active)	1 (active)	1 (active)	1 (active)	1 (active)	1 (active)	1 (active)	1 (active)	1 (active)	1 (active)	1 (active)	1 (active)	1 (active)	1 (active)
COCc1c(C(C)C)nc(C(C)C)c(/C=C/[C@@H](O)C[C@@H](O)CC(=O)O)c1-c1ccc(F)cc1 [cerivastatin]	≤ 0.3 µM	1 µM	1 µM	≤ 0.3 µM	1 µM	≤ 0.3 µM	1 (active)	1 (active)	1 (active)	1 (active)	1 (active)	1 (active)	1 (active)	1 (active)	1 (active)	1 (active)	1 (active)	1 (active)	1 (active)	1 (active)
C[C@@H](N)[C@H]1CC[C@H](C(=O)Nc2ccncc2)CC1	3 µM	9 µM	9 µM	3 µM	9 µM	1 µM	1 (active)	1 (active)	1 (active)	1 (active)	1 (active)	1 (active)	1 (active)	1 (active)	1 (active)	1 (active)	1 (active)	1 (active)	1 (active)	1 (active)
CN1CC[C@H](c2c(O)cc(O)c3c(=O)cc(-c4ccccc4Cl)oc23)[C@H](O)C1 [Flavopiridol hydrochloride]	≤ 0.3 µM	≤ 0.3 µM	≤ 0.3 µM	≤ 0.3 µM	≤ 0.3 µM	≤ 0.3 µM	1 (active)	1 (active)	1 (active)	1 (active)	1 (active)	1 (active)	1 (active)	1 (active)	1 (active)	1 (active)	1 (active)	1 (active)	1 (active)	1 (active)
CC(C)NCCCn1c(Sc2cc3c(cc2I)OCO3)nc2c(N)ncnc21	≤ 0.3 µM	≤ 0.3 µM	≤ 0.3 µM	≤ 0.3 µM	≤ 0.3 µM	≤ 0.3 µM	1 (active)	1 (active)	1 (active)	1 (active)	1 (active)	1 (active)	1 (active)	1 (active)	1 (active)	1 (active)	1 (active)	1 (active)	1 (active)	1 (active)
COc1cc2c(NC3CCN(C(C)C)CC3)nc(N3CCC(F)(F)CC3)nc2cc1OCCCN1CCCC1	≤ 0.3 µM	9 µM	≤ 0.3 µM	3 µM	≤ 0.3 µM	1 µM	1 (active)	1 (active)	1 (active)	1 (active)	1 (active)	1 (active)	1 (active)	1 (active)	1 (active)	1 (active)	1 (active)	1 (active)	1 (active)	1 (active)
COc1c(C)cnc(Cn2cnc3c(Cl)nc(N)nc32)c1C	≤ 0.3 µM	≤ 0.3 µM	≤ 0.3 µM	≤ 0.3 µM	≤ 0.3 µM	≤ 0.3 µM	1 (active)	1 (active)	1 (active)	1 (active)	1 (active)	1 (active)	1 (active)	1 (active)	1 (active)	1 (active)	1 (active)	1 (active)	1 (active)	1 (active)
COc1cc(C(=O)NC2CCN(C)CC2)c(F)cc1Nc1ncc2c(n1)N(C1CCCC1)CC(F)(F)C(=O)N2C [TAK 960 hydrochloride]	≤ 0.3 µM	≤ 0.3 µM	≤ 0.3 µM	≤ 0.3 µM	≤ 0.3 µM	≤ 0.3 µM	1 (active)	1 (active)	1 (active)	1 (active)	1 (active)	1 (active)	1 (active)	1 (active)	1 (active)	1 (active)	1 (active)	1 (active)	1 (active)	1 (active)
CO[C@H]1C[C@@H]2CC[C@@H](C)[C@@](O)(O2)C(=O)C(=O)N2CCCC[C@H]2C(=O)O[C@H]([C@H](C)C[C@@H]2CC[C@@H](OC(=O)C(C)(CO)CO)[C@H](OC)C2)CC(=O)[C@H](C)C=C(C)[C@@H](O)[C@@H](OC)C(=O)[C@H](C)C[C@H](C)C=CC=CC=C1C [Temsirolimus]	≤ 0.3 µM	≤ 0.3 µM	≤ 0.3 µM	3 µM	≤ 0.3 µM	≤ 0.3 µM	1 (active)	1 (active)	1 (active)	1 (active)	1 (active)	1 (active)	1 (active)	1 (active)	1 (active)	1 (active)	1 (active)	1 (active)	1 (active)	1 (active)
COc1cc(C)c(Sc2cnc(NC(=O)c3ccc(CNC(C)C(C)(C)C)cc3)s2)cc1C(=O)N1CCN(C(C)=O)CC1 (stereo not given)	1 µM	9 µM	3 µM	9 µM	1 µM	3 µM	1 (active)	1 (active)	1 (active)	1 (active)	1 (active)	1 (active)	1 (active)	1 (active)	1 (active)	1 (active)	1 (active)	1 (active)	1 (active)	1 (active)
Cc1c(NC(=O)OC[C@@H]2COCCN2)cn2ncnc(Nc3ccc4c(cnn4Cc4cccc(F)c4)c3)c12	1 µM	1 µM	1 µM	≤ 0.3 µM	1 µM	3 µM	1 (active)	1 (active)	1 (active)	1 (active)	1 (active)	1 (active)	1 (active)	1 (active)	1 (active)	1 (active)	1 (active)	1 (active)	1 (active)	1 (active)
CC(C)n1c(/C=C/[C@@H](O)C[C@@H](O)CC(=O)O)c(-c2ccc(F)cc2)c2ccccc21.CC(C)n1c(/C=C/[C@H](O)C[C@H](O)CC(=O)O)c(-c2ccc(F)cc2)c2ccccc21 [Fluvastatin sodium]	≤ 0.3 µM	9 µM	3 µM	9 µM	9 µM	1 µM	1 (active)	1 (active)	1 (active)	1 (active)	1 (active)	1 (active)	1 (active)	1 (active)	1 (active)	1 (active)	1 (active)	1 (active)	1 (active)	1 (active)
Nc1ncnc2c1nc(Cl)n2C1O[C@H](CO)[C@@H](O)[C@H]1O (stereo not given in full) [8-Chloroadenosine]	1 µM	1 µM	1 µM	1 µM	1 µM	3 µM	1 (active)	1 (active)	1 (active)	1 (active)	1 (active)	1 (active)	1 (active)	1 (active)	1 (active)	1 (active)	1 (active)	1 (active)	1 (active)	1 (active)
CN1CCC(=C2c3ccccc3CC(=O)c3sccc32)CC1 [ketotifen]	9 µM	9 µM	9 µM	9 µM	9 µM	9 µM	1 (active)	1 (active)	1 (active)	1 (active)	1 (active)	1 (active)	1 (active)	1 (active)	1 (active)	1 (active)	1 (active)	1 (active)	1 (active)	1 (active)
CO[C@H]1C=CC=C(C)C(=O)NC2=CC(=O)C(NCCN(C)C)=C(C[C@@H](C)C[C@H](OC)[C@H](O)[C@@H](C)C=C(C)[C@@H]1OC(N)=O)C2=O [17-DMAG hydrochloride]	≤ 0.3 µM	≤ 0.3 µM	≤ 0.3 µM	≤ 0.3 µM	≤ 0.3 µM	≤ 0.3 µM	1 (active)	1 (active)	1 (active)	1 (active)	1 (active)	1 (active)	1 (active)	1 (active)	1 (active)	1 (active)	1 (active)	1 (active)	1 (active)	1 (active)
Oc1cccc(-c2nc(N3CCOCC3)c3oc4ncccc4c3n2)c1 [PI 103 hydrochloride]	≤ 0.3 µM	≤ 0.3 µM	≤ 0.3 µM	≤ 0.3 µM	≤ 0.3 µM	≤ 0.3 µM	1 (active)	1 (active)	1 (active)	1 (active)	1 (active)	1 (active)	1 (active)	1 (active)	1 (active)	1 (active)	1 (active)	1 (active)	1 (active)	1 (active)
Cc1n[nH]c2ccc(-c3cncc(OC[C@@H](N)Cc4ccccc4)c3)cc12	≤ 0.3 µM	≤ 0.3 µM	≤ 0.3 µM	≤ 0.3 µM	≤ 0.3 µM	≤ 0.3 µM	1 (active)	1 (active)	1 (active)	1 (active)	1 (active)	1 (active)	1 (active)	1 (active)	1 (active)	1 (active)	1 (active)	1 (active)	1 (active)	1 (active)
O=C(Nc1cccnc1)N1CCC(Cc2cccc(Oc3ccc(C(F)(F)F)cn3)c2)CC1	9 µM	9 µM	3 µM	9 µM	9 µM	9 µM	1 (active)	1 (active)	1 (active)	1 (active)	1 (active)	1 (active)	0 (inactive)	0 (inactive)	1 (active)	1 (active)	0 (inactive)	1 (active)	0 (inactive)	0 (inactive)
